Among all 5,500 compounds or so, about 2,000 (36%) were called active. Inconclusive results (about 18%) are left out. No stated cut-off is given here; in the data, active means normalized growth mostly below about 0.91 (no sharp cut-off); inconclusive means no clear call, values can overlap the other calls; inactive means mostly above about 0.92. Some of the results follow.
Assay: chemical genetic growth profiling, strain panel (AID 1159580);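 further: tested at 20 µM; growth read once vehicle control cultures reached saturation at 30 °C; 1 = growth at the plate median or of vehicle wells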
Conditions: S. cerevisiae deletion strains, growth OD
[1] = locus YAR019C, strain CDC15, stronger effect = lower value
[2] = locus YBL105C, strain PKC1, stronger effect = lower value
[3] = locus YBR135W, strain CKS1, stronger effect = lower value
[4] = locus YBR136W, strain MEC1, stronger effect = lower value
[5] = locus YBR160W, strain CDC28, stronger effect = lower value
[6] = locus YDL017W, strain CDC7, stronger effect = lower value
[7] = locus YDL028C, strain MPS1, stronger effect = lower value
[8] = locus YDL101C, strain DUN1, stronger effect = lower value
[9] = locus YDL108W, strain KIN28, stronger effect = lower value
[10] = locus YDL132W, strain cdc53, stronger effect = lower value
[11] = locus YDL214C, strain PRR2, stronger effect = lower value
[12] = locus YDR052C, strain DBF4, stronger effect = lower value
[13] = locus YDR054C, strain cdc34, stronger effect = lower value
[14] = locus YDR226W, strain ADK1, stronger effect = lower value
[15] = locus YDR477W, strain SNF1, stronger effect = lower value
[16] = locus YER123W, strain YCK3, stronger effect = lower value
[17] = locus YER133W, strain GLC7, stronger effect = lower value
[18] = locus YFL009W, strain cdc4, stronger effect = lower value
[19] = locus YFL029C, strain CAK1, stronger effect = lower value
[20] = locus YFR003C, strain YPI1, stronger effect = lower value
[21] = locus YFR019W, strain FAB1, stronger effect = lower value
[22] = locus YFR028C, strain CDC14, stronger effect = lower value
[23] = locus YGR040W, strain KSS1, stronger effect = lower value
[24] = locus YGR052W, strain FMP48, stronger effect = lower value
[25] = locus YGR092W, strain DBF2, stronger effect = lower value
[26] = locus YHR030C, strain SLT2, stronger effect = lower value
[27] = locus YHR079C, strain IRE1, stronger effect = lower value
[28] = locus YHR082C, strain KSP1, stronger effect = lower value
[29] = locus YHR205W, strain SCH9, stronger effect = lower value
[30] = locus YIL147C, strain SLN1, stronger effect = lower value
[31] = locus YJL095W, strain BCK1, stronger effect = lower value
[32] = locus YJL128C, strain PBS2, stronger effect = lower value
[33] = locus YJL157C, strain FAR1, stronger effect = lower value
[34] = locus YJR016C, strain ILV3, stronger effect = lower value
[35] = locus YJR066W, strain TOR1 (second series), stronger effect = lower value
[36] = locus YJR066W, strain TOR1, stronger effect = lower value
[37] = locus YKL048C, strain ELM1, stronger effect = lower value
[38] = locus YKL067W, strain YNK1, stronger effect = lower value
[39] = locus YKL101W, strain HSL1, stronger effect = lower value
[40] = locus YKL193C, strain SDS22, stronger effect = lower value
[41] = locus YKL203C, strain TOR2, stronger effect = lower value
[42] = locus YLR113W, strain HOG1, stronger effect = lower value
[43] = locus YLR133W, strain CKI1, stronger effect = lower value
[44] = locus YLR403W, strain SFP1, stronger effect = lower value
[45] = locus YML070W, strain DAK1, stronger effect = lower value
[46] = locus YMR001C, strain CDC5, stronger effect = lower value
[47] = locus YMR205C, strain PFK2 (second series), stronger effect = lower value
[48] = locus YMR277W, strain FCP1, stronger effect = lower value
[49] = locus YNL006W, strain LST8, stronger effect = lower value
[50] = locus YNL020C, strain ARK1, stronger effect = lower value
[51] = locus YNL161W, strain CBK1, stronger effect = lower value
[52] = locus YNL183C, strain NPR1, stronger effect = lower value
[53] = locus YNL207W, strain RIO2, stronger effect = lower value
[54] = locus YNL222W, strain SSU72, stronger effect = lower value
[55] = locus YNL307C, strain MCK1 (second series), stronger effect = lower value
[56] = locus YOL078W, strain AVO1, stronger effect = lower value
[57] = locus YOL136C, strain PFK27, stronger effect = lower value
[58] = locus YOR061W, strain CKA2, stronger effect = lower value
[59] = locus YOR119C, strain RIO1, stronger effect = lower value
[60] = locus YOR231W, strain MKK1, stronger effect = lower value
[61] = locus YOR329C, strain SCD5, stronger effect = lower value
[62] = locus YPL031C, strain PHO85, stronger effect = lower value
[63] = locus YPL153C, strain RAD53, stronger effect = lower value
[64] = locus YPL204W, strain HRR25, stronger effect = lower value
[65] = locus YPL209C, strain IPL1, stronger effect = lower value
[66] = locus YPL256C, strain CLN2, stronger effect = lower value
[67] = locus YPR025C, strain CCL1, stronger effect = lower value
[68] = locus YPR106W, strain ISR1, stronger effect = lower value
[69] = locus YPR111W, strain DBF20, stronger effect = lower value
[70] = strain NNK1, stronger effect = lower value
[71] = strain TSCII, stronger effect = lower value

Measured: normalized growth

CCC1(c2ccccc2)OC(c2cc(Cl)cc(Cl)c2O)Nc2ccccc21 (stereo not drawn)
inactive: [1] 0.96 | [2] 0.964 | [3] 0.965 | [4] 0.968 | [5] 0.964 | [6] 0.965 | [7] 0.966 | [8] 0.986 | [9] 0.968 | [10] 0.963 | [11] 0.705 | [12] 0.976 | [13] 0.954 | [14] 0.97 | [17] 0.734 | [18] 0.962 | [19] 0.967 | [20] 0.958 | [22] 0.963 | [24] 0.651 | [28] 0.689 | [29] 0.639 | [30] 0.964 | [32] 0.93 | [34] 0.962 | [35] 0.633 | [36] 0.572 | [40] 0.971 | [41] 0.751 | [46] 0.971 | [48] 0.968 | [49] 0.969 | [51] 0.962 | [52] 0.646 | [53] 0.96 | [54] 0.956 | [56] 0.967 | [59] 0.753 | [61] 0.962 | [62] 0.685 | [65] 0.954 | [67] 0.96 | [68] 0.954 | [69] 0.957 | [70] 0.963 | [71] 0.966
active: [15] 0.689 | [16] 0.513 | [21] 0.738 | [23] 0.689 | [25] 0.233 | [26] 0.449 | [27] 0.461 | [31] 0.464 | [33] 0.564 | [37] 0.717 | [38] 0.696 | [39] 0.678 | [42] 0.539 | [43] 0.623 | [44] 0.572 | [45] 0.561 | [47] 0.688 | [50] 0.552 | [55] 0.551 | [57] 0.452 | [58] 0.469 | [60] 0.476 | [63] 0.562 | [64] 0.604 | [66] 0.47

O=S(=O)(Nc1cc(-c2cccs2)nn1-c1ccc(I)cc1)c1cccc(F)c1
inactive: [1] 0.957 | [2] 0.966 | [3] 0.966 | [4] 0.97 | [5] 0.956 | [6] 0.97 | [7] 0.948 | [8] 0.983 | [9] 0.958 | [10] 0.966 | [11] 0.926 | [12] 0.983 | [13] 0.986 | [14] 0.961 | [15] 0.926 | [16] 0.929 | [17] 0.951 | [18] 0.971 | [19] 0.953 | [20] 0.979 | [21] 0.974 | [22] 0.983 | [23] 0.931 | [24] 0.966 | [25] 0.876 | [27] 0.922 | [28] 0.968 | [29] 0.863 | [30] 0.967 | [31] 0.903 | [32] 0.91 | [33] 0.956 | [34] 0.969 | [35] 0.952 | [36] 0.906 | [37] 0.947 | [38] 0.912 | [39] 0.931 | [40] 0.971 | [41] 1.03 | [43] 0.935 | [44] 0.944 | [45] 0.936 | [46] 0.966 | [47] 0.945 | [48] 0.968 | [49] 0.964 | [50] 0.946 | [51] 0.974 | [52] 0.986 | [53] 0.968 | [54] 0.956 | [55] 0.911 | [56] 0.966 | [57] 0.925 | [58] 0.951 | [59] 0.961 | [60] 0.935 | [61] 0.968 | [62] 0.928 | [63] 0.943 | [64] 0.928 | [65] 0.975 | [66] 0.87 | [67] 0.966 | [68] 0.964 | [69] 1.01 | [70] 0.965 | [71] 0.965
active: [26] 0.715 | [42] 0.848

COc1ccc(-n2nc(C(F)(F)F)cc2-c2ccc(Cl)cc2)cc1
inactive: locus YAL040C, strain CLN3, stronger effect = lower value 1.09 | locus YCL061C, strain MRC1 (second series), stronger effect = lower value 1.01 | locus YDR363W, strain ESC2, stronger effect = lower value 1.02 | locus YER002W, strain NOP16, stronger effect = lower value 1.03 | locus YGR078C, strain PAC10, stronger effect = lower value 1.01 | locus YMR263W, strain SAP30, stronger effect = lower value 1 | locus YMR307W, strain GAS1, stronger effect = lower value 1.01 | locus YNL175C, strain NOP13, stronger effect = lower value 1.02 | locus YNL197C, strain WHI3, stronger effect = lower value 1.02 | locus YNL224C, strain SQS1, stronger effect = lower value 0.998 | locus YNL322C, strain KRE1, stronger effect = lower value 1.02 | locus YOR083W, strain WHI5 (second series), stronger effect = lower value 1.02 | locus YPL055C, strain LGE1, stronger effect = lower value 1.02 | locus YPL241C, strain CIN2, stronger effect = lower value 1

O=S(=O)(Nc1ccc(-n2nc(C(F)(F)F)cc2-c2cccs2)cc1)c1ccc(F)cc1
inactive: [1] 0.993 | [2] 0.979 | [3] 0.997 | [4] 0.991 | [5] 0.998 | [6] 0.99 | [7] 0.995 | [8] 0.993 | [9] 1 | [10] 0.989 | [11] 0.986 | [12] 0.98 | [13] 0.982 | [14] 0.996 | [15] 0.991 | [16] 0.979 | [17] 0.973 | [18] 0.991 | [19] 0.994 | [20] 0.99 | [21] 0.985 | [22] 0.997 | [23] 0.987 | [24] 1.04 | [25] 0.99 | [26] 1.01 | [27] 0.993 | [28] 1.06 | [29] 0.983 | [30] 0.99 | [31] 1.04 | [32] 0.951 | [33] 0.979 | [34] 0.999 | [35] 0.956 | [36] 1.04 | [37] 0.991 | [38] 0.991 | [39] 0.995 | [40] 0.986 | [41] 1.04 | [42] 0.938 | [43] 0.983 | [44] 0.972 | [45] 0.992 | [46] 0.989 | [47] 0.995 | [48] 0.992 | [49] 0.991 | [50] 0.987 | [51] 0.989 | [52] 1.02 | [53] 0.993 | [54] 0.99 | [55] 0.996 | [56] 0.994 | [57] 0.973 | [58] 0.998 | [59] 1.05 | [60] 0.974 | [61] 0.988 | [62] 0.986 | [63] 0.997 | [64] 0.966 | [65] 0.988 | [66] 0.94 | [67] 0.993 | [68] 0.978 | [69] 0.974 | [70] 0.975 | [71] 0.995

COc1ccc(-c2cc(NS(=O)(=O)c3cccc(F)c3)n(-c3ccc(Cl)c(Cl)c3)n2)cc1
inactive: [1] 0.961 | [2] 0.971 | [3] 0.977 | [4] 0.965 | [5] 0.963 | [6] 0.97 | [7] 0.945 | [8] 0.979 | [9] 0.975 | [10] 0.977 | [11] 0.92 | [12] 0.984 | [13] 0.966 | [14] 0.961 | [15] 0.903 | [16] 0.908 | [17] 0.94 | [18] 0.947 | [19] 0.961 | [20] 0.98 | [21] 0.931 | [22] 0.965 | [23] 0.894 | [24] 0.954 | [25] 0.838 | [27] 0.888 | [28] 0.873 | [29] 0.856 | [30] 0.959 | [31] 0.888 | [32] 0.921 | [33] 0.939 | [34] 0.972 | [35] 0.922 | [36] 0.87 | [37] 0.929 | [38] 0.91 | [39] 0.87 | [40] 0.968 | [41] 0.995 | [43] 0.912 | [44] 0.924 | [45] 0.906 | [46] 0.956 | [47] 0.937 | [48] 0.947 | [49] 0.966 | [50] 0.89 | [51] 0.971 | [52] 0.956 | [53] 0.973 | [54] 0.958 | [55] 0.839 | [56] 0.976 | [57] 0.887 | [58] 0.87 | [59] 0.944 | [60] 0.873 | [61] 0.967 | [62] 0.913 | [63] 0.915 | [64] 0.905 | [65] 0.97 | [67] 0.966 | [68] 0.963 | [69] 0.942 | [70] 0.961 | [71] 0.962
active: [26] 0.635 | [42] 0.811 | [66] 0.828
